Experiment [1] is described as follows: qHTS assay to identify small molecule antagonists of the androgen receptor (AR) signaling pathway using the MDA cell line in the presence of 0.5 nM R1881 - cell viability counter screen (AID 1259242). Also: nearly all actives have a fitted effect of over 45% in size. Also: potency is read from the fitted curve at half-maximal effect. In short, it runs like this: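 qHTS format. MDA-kb2 (MMTV-luc, AR/GR responsive) + cpd + 0.5 nM R1881 final, 16 hr 37C/0% CO2 → CellTiter-Fluor 30 min → fluorescence intensity.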

Experiment [2] has as its target Estrogen receptor (Homo sapiens) (UniProt P03372). In words: qHTS assay to identify small molecule antagonists of the estrogen receptor alpha (ER-alpha) signaling pathway using the BG1 cell line in the presence of 0.1 nM 17-beta-estradiol (AID 1259244). Also: nearly all actives have a fitted effect of over 50% in size. Also: potency is read from the fitted curve at half-maximal effect. The gist of the method:
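Reporter is a stably transfected luciferase under four estrogen responsive elements in VM7Luc4E2 cells expressing native full-length ER-alpha; inhibition of 0.1 nM (final) 17beta-estradiol-driven signal over 22 h is read by luminescence.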
(qHTS replaces the single test concentration by a dilution series.)

A short description of experiment [3]: qHTS assay to identify small molecule HDAC inhibitors (AID 1259364). Also: potency is read from the fitted curve at half-maximal effect.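 Also: wild-type HCT-116 cells with endogenous class I/II HDAC activity; nearly all actives have a fitted effect of over 45% in size.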 As to activity change, negative = inhibition: top concentration of the series differs between compounds. The gist of the method: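 Quantitative high-throughput format: overnight-seeded HCT-116 cells got compounds for 2 hr at 37C; HDAC-Glo I/II reagent added, 30 min RT, luminescence measured.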
Experiment [4] can be described thus: qHTS assay to identify small molecule HDAC inhibitors - cell viability counter screen (AID 1259365). Also: nearly all actives have a fitted effect of over 50% in size. Also: potency is read from the fitted curve at half-maximal effect. As to activity change, negative = cytotoxicity: series mostly up to about 92 µM. In short, it runs like this:
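CellTiter-Glo luminescence (30 min, room temperature) reported viability after a 2 h compound exposure at 37 C. Cells: wild-type HCT-116, 1,500 per well, seeded the night before.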

Experiment [5] is described as follows: qHTS assay to identify small molecule agonists of the sonic hedgehog signaling (Shh) pathway - cell viability counter screen (AID 1259366). Also: nearly all actives have a fitted effect of over 50% in size. Also: potency is read from the fitted curve at half-maximal effect. The gist of the method:
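Cytotoxicity counter screen: CellTiter-Fluor reagent added after 23 h compound exposure, then 1 h at 37C and fluorescence read. Cells were 3T3 Gli1-Luc, seeded 2,000 per well and dosed 4 h post-plating.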

Experiment [6] in a line: qHTS assay to identify small molecule antagonists of the sonic hedgehog signaling (Shh) pathway - cell viability counter screen (AID 1259367). Also: nearly all actives have a fitted effect of over 55% in size. Also: potency is read from the fitted curve at half-maximal effect. In short, it runs like this:
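Tox21 library chemicals were tested on a Gli1-Luc NIH/3T3 clone (2,000 cells/well) stimulated by conditioned medium; viability was quantified as fluorescence from CellTiter-Fluor reagent added at 23 hr.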

A short description of experiment [7]: qHTS assay to identify small molecule agonists of the sonic hedgehog signaling (Shh) pathway (AID 1259368; calls by dose curve; also: nearly all actives have a fitted effect of over 15% in size; also: potency is read from the fitted curve at half-maximal effect;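 as to activity change: NIH/3T3-derived 3T3Gli1-Luc cells carrying a stable Gli1-driven firefly luciferase reporter; series mostly up to about 92 µM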). The gist of the method: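 Quantitative high-throughput format using a Gli1-driven firefly luciferase reporter line derived from NIH/3T3 cells. After a 24 hr compound treatment at 37 C and 5% CO2, luminescence reported Gli1 response element activity.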

Experiment [8] has as its target Androgen receptor (Homo sapiens) (UniProt P10275). In words: qHTS assay to identify small molecule antagonists of the androgen receptor (AR) signaling pathway using the MDA cell line in the presence of 0.5 nM R1881 (AID 1259243). Also: nearly all actives have a fitted effect of over 50% in size. Also: potency is read from the fitted curve at half-maximal effect. The gist of the method: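 Antagonist mode quantitative HTS in MDA-kb2 MMTV-luciferase cells, agonist R1881 at 0.5 nM final, 16 hr exposure at 37C and 0% CO2, luminescent detection.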

The nature of experiment [9]: qHTS assay to identify small molecule phospholipidosis (PLD) inducers (AID 1259344; active = well fitted curve in the direction sought with a large enough effect; an effect the other way counts as inactive or inconclusive; also: potency is read from the fitted curve at half-maximal effect). The gist of the method: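 Image-based: LipidTOX Red pit count/intensity per well and per cell; HepG2, 24 h compound at 37 C, PFA fixation, Hoechst counterstain.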
Experiment [10] is described as follows: qHTS assay to identify small molecule antagonists of the estrogen receptor alpha (ER-alpha) signaling pathway using the BG1 cell line in the presence of 0.1 nM 17-beta-estradiol - cell viability counter screen (AID 1259241). Also: nearly all actives have a fitted effect of over 40% in size. In short, it runs like this: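 Cytotoxicity counter-screen: live-cell protease activity measured by fluorescence (30 min reagent step) in the same wells. Cells were VM7Luc4E2 with endogenous ER-alpha and ERE-driven luciferase, treated 22 hr at 37C alongside 0.1 nM 17beta-estradiol final.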

Where “and” joins values, the source holds several entries; their conditions need not be identical. Identical values can stand only once. Results filed as inconclusive are left out. Some compounds were tested as several samples or in several runs, with calls that do not always agree. Calls of active or inactive are those of the source. Unless noted, calls follow the shape of the dose curve; as a rule, active = well fitted curve in the direction sought with a large enough effect in the repeat runs; inconclusive = weak or mixed curves; inactive = no such curve, though single readings can be large; an effect the other way counts as inactive or inconclusive.
% is scaled to controls: 0 for no effect and ±100 for the full control effect.

Chain of Androgen receptor (Homo sapiens) (P10275 whole entry, looked up): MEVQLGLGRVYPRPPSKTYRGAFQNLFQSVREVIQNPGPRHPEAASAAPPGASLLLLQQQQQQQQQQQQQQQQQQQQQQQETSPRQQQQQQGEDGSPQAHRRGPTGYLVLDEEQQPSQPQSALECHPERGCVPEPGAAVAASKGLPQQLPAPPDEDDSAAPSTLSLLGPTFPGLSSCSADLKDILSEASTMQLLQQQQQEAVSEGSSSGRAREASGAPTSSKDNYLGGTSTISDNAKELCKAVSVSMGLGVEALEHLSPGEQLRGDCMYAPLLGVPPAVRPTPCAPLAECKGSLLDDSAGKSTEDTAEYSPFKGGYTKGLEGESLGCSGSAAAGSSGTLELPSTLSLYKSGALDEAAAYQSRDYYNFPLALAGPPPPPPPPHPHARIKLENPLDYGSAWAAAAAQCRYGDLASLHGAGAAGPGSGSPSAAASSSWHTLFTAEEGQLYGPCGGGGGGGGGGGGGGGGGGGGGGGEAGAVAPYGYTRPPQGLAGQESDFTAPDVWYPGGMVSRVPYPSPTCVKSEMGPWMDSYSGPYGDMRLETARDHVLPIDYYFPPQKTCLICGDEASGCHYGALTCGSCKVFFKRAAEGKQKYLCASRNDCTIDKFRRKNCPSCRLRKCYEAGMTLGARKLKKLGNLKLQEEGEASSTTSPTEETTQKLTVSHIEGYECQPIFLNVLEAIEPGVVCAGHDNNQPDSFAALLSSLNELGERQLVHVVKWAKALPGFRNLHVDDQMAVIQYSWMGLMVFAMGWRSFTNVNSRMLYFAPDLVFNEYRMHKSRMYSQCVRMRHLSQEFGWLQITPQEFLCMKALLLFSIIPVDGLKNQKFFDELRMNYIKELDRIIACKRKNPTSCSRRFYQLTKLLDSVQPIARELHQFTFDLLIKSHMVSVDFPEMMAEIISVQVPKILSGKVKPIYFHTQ
Chain of Estrogen receptor (Homo sapiens) (P03372 whole entry, looked up): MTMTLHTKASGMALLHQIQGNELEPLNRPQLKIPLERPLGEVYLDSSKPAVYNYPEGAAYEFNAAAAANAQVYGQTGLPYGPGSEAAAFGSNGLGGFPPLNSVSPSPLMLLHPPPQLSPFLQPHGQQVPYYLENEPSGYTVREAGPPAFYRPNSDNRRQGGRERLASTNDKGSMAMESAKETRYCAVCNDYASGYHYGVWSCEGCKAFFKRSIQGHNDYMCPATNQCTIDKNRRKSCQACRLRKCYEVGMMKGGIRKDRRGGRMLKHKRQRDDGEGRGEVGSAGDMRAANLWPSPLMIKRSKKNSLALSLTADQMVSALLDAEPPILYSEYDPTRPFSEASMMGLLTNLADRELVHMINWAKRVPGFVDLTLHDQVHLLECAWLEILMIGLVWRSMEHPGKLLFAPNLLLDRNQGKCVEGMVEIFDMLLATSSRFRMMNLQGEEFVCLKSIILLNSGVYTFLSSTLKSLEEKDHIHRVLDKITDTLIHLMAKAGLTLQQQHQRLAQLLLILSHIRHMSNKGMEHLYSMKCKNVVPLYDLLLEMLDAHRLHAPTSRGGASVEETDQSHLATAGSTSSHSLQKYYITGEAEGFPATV

As for `CC1(C)CCC[C@]2(C)[C@H]3CC(=O)O[C@]3(C)CC[C@@H]12`, the Potency result in [1], in [2], in [3], in [4], in experiment [5] and in [6] was “inactive” each time. Further, in [7], the Potency entry is “inactive”.

For `Nc1ccc(NCCO)c([N+](=O)[O-])c1`, the Potency entry in experiment [3], in experiment [4] and in [7] was “inactive” each time.

For the compound `Oc1ccccc1O`, the Potency result in experiment [1], in experiment [3], in experiment [4] and in experiment [7] was “inactive” each time. In addition, the Potency in [5] is 9.81 µM (active) and 15.4 µM (active); in [6], 6.19 µM (active) and 15.4 µM (active).

As to `COC1=C(OC)C(=O)C(CCCCCCCCCCO)=C(C)C1=O`, the Potency result in [1], in experiment [9], in [3], in experiment [4], in experiment [5] and in [6] was “inactive” in each case. Further, in experiment [7], the Potency result is “inactive”. The Potency in experiment [8] is 29.8 µM (active).

For the compound `Cc1cc(-c2ccc(N=Nc3cc(S(=O)(=O)O)c4ccccc4c3N)c(C)c2)ccc1N=Nc1cc(S(=O)(=O)O)c2ccccc2c1N`, the Potency entry in [10], in [3], in experiment [4], in [6] and in experiment [7] was “inactive” each time. For the same compound, in experiment [2], the Potency is 7.74 µM (active).

Turning to `COc1ccc2cc1Oc1ccc(cc1)C[C@H]1c3c(cc4c(c3Oc3cc5c(cc3OC)CCN(C)[C@@H]5C2)OCO4)CCN1C`, the Potency in experiment [1] was 21.1 µM (active); in experiment [5] it was 11.9 µM (active). Further, the Potency entry in [3], in [4] and in experiment [7] was “inactive” in each case.

In the case of `Oc1c(I)cc(Cl)c2cccnc12`, the Potency entry in experiment [10], in [9], in experiment [3], in experiment [4], in experiment [5] and in experiment [6] was “inactive” in each case. The Potency is 27.3 µM (active) and 26.6 µM (active) in experiment [8]; 38.5 µM (active) in experiment [7].

With `C=CC(=O)Nc1cc2c(Nc3ccc(F)c(Cl)c3)ncnc2cc1OCCCN1CCOCC1`, the Potency is 0.376 µM (active) in experiment [1]; 7.5 µM (active) in experiment [8]; 0.891 µM (active) in experiment [9]; 3.76 µM (active) in experiment [5]; 7.5 µM (active) in experiment [6]. For the same compound, the Potency entry in [2], in experiment [3], in [4] and in [7] was “inactive” in each case.

For the compound `C#CC1(O)CC[C@H]2[C@@H]3CCC4=CCCC[C@@H]4[C@H]3CC[C@@]21C` (some centres not stated), the Potency entry in experiment [10], in experiment [2], in experiment [9], in [3] and in [7] was “inactive” throughout. Moreover, the Potency was 29.8 µM (active) in [4] and 26.6 µM (active) in [5].

With `CCCCN(CCCC)CC(O)c1cc(Cl)cc2c1-c1ccc(Cl)cc1/C2=C/c1ccc(Cl)cc1` (configuration not stated), the Potency entry in [1], in experiment [2], in [3] and in experiment [4] was “inactive” each time. The Potency in [5] was 26.6 µM (active).

On to `CC[C@H](C)COC(=O)/C=C/c1ccc(N=Cc2ccc(OC)cc2)cc1`, for which the Potency entry in [10], in experiment [1], in [4], in experiment [6] and in [7] was “inactive” throughout.

Turning to `Clc1nnc(Cl)c2ccccc12`, the Potency entry in experiment [10], in [2], in experiment [3], in experiment [4], in experiment [5] and in [7] was “inactive” in each case.

Regarding `Cc1ccc(O)c(O)c1`, the Potency entry in experiment [1] and in [3] was “inactive” in each case.

Take `OCCN1CCN(CCCN2c3ccccc3Sc3ccc(C(F)(F)F)cc32)CC1`: the Potency entry in [10], in experiment [2], in experiment [3], in experiment [4], in experiment [6] and in experiment [7] was “inactive” throughout. For the same compound, the Potency in [5] is 23.7 µM (active).

`O=C(O)c1cc(N=Nc2ccc([N+](=O)[O-])cc2)ccc1O`: the Potency entry in experiment [2], in [4] and in experiment [7] was “inactive” throughout. Moreover, the figures for the Potency in [3] and in experiment [5] were 0.848 µM (active) and 26.8 µM (active), respectively.

Take `CNC(=O)c1ccccc1Sc1ccc2c(/C=C/c3ccccn3)n[nH]c2c1`: the Potency result in [10] was “inactive”. Besides, the Potency in experiment [5] is 13.3 µM (active).

`CCN(CC)C(=O)c1cc(S(=O)(=O)Cc2ccccc2)c(N2CCC(c3ccccc3)CC2)cc1N(CC)CCN(C)C`: the Potency result in experiment [10], in experiment [2], in experiment [9], in [3] and in [4] was “inactive” in each case. Moreover, the Potency in experiment [5] was 13.5 µM (active).

With `CN1CCC[C@@H]1CCO[C@](C)(c1ccccc1)c1ccc(Cl)cc1`, the Potency in experiment [1] is 26.6 µM (active); in [5], 23.7 µM (active). The Potency entry in experiment [3], in experiment [4] and in [7] was “inactive” in each case.

For the compound `Cc1ccc(O)c(N)c1`, the Potency entry in [10], in experiment [1], in experiment [4] and in experiment [7] was “inactive” in each case. Also, in experiment [5], the Potency is 43.3 µM (active).

As for `O=S(=O)(O)c1ccc(Nc2nc(Nc3ccc(/C=C/c4ccc(Nc5nc(Nc6ccc(S(=O)(=O)O)cc6)nc(N(CCO)CCO)n5)cc4S(=O)(=O)O)c(S(=O)(=O)O)c3)nc(N(CCO)CCO)n2)cc1`, the Potency result in experiment [1], in experiment [8], in experiment [2], in experiment [3], in [4] and in [5] was “inactive” throughout. Further, the Potency entry in [6] and in experiment [7] was “inactive” in each case.

For the compound `O=S(=O)(O)c1ccccc1/C=C/c1ccc(-c2ccc(/C=C/c3ccccc3S(=O)(=O)O)cc2)cc1`, the Potency entry in experiment [1], in experiment [2], in experiment [3], in experiment [4] and in experiment [7] was “inactive” each time.

`CCCCCCCCCCCCCC[N+](C)(C)C`: the Potency in experiment [1] was 23.5 µM (active); in experiment [2] it was 2.96 µM (active) and 3.85 µM (active) and 26.6 µM (active); in experiment [5] it was 21 µM (active) and 27.3 µM (active) and inactive. In addition, the Potency result in experiment [9], in experiment [3], in experiment [4], in experiment [6] and in experiment [7] was “inactive” throughout.

On to `CC(CCc1ccccc1)NCC(O)c1ccc(O)c(C(N)=O)c1` (configuration not stated), for which the Potency entry in experiment [1], in [2], in experiment [9], in experiment [3], in [4] and in [7] was “inactive” in each case. The values for the Potency in experiment [5] and in [6] were 19.3 µM (active) and 17.2 µM (active), respectively.

Regarding `COc1ccc(NC(=O)CC(C)=O)cc1`, the Potency entry in [10], in [1], in experiment [4], in experiment [5], in experiment [6] and in [7] was “inactive” in each case.

On to `CCCCCCCCCCCCCCCC[N+](C)(C)CC`, for which the Potency entry in [10], in experiment [9], in experiment [3], in [4] and in experiment [7] was “inactive” in each case. For the same compound, the Potency in experiment [2] is 27.4 µM (active) and 26.6 µM (active); in experiment [5], 68.8 µM (active).

For the compound `O=C1CCc2ccc(OCCCCN3CCN(c4cccc(Cl)c4Cl)CC3)cc2N1`, the Potency in experiment [1] was 29.8 µM (active). The Potency result in experiment [9], in [3], in [4], in experiment [6] and in experiment [7] was “inactive” in each case.

For the compound `CC[N+](CC)(CC)CCOc1ccc(/C=C/c2ccccc2)cc1`, the Potency result in [10], in experiment [9], in experiment [3], in experiment [4], in experiment [5] and in experiment [7] was “inactive” each time. In addition, the Potency in experiment [2] is 13.3 µM (active).

For `O=C(O)O`, the results for the viability change, negative = cytotoxic in [1] and in experiment [6] were 0.635% [at 8.39 µM] (inactive) and -2.57% [at 8.39 µM] (inactive), respectively. Moreover, the activity change, negative = inhibition in experiment [2] was -65% [at 8.39 µM] (inactive); in experiment [3], 2.76% [at 8.39 µM] (inactive). Besides, in [4], the activity change, negative = cytotoxicity is -4.12% [at 8.39 µM] (inactive).

`CC(C)(C)c1ccc(C(O)CCCN2CCC(C(O)(c3ccccc3)c3ccccc3)CC2)cc1` (configuration not stated): the figures for the Potency in experiment [1] and in experiment [5] were 16.8 µM (active) and 26.6 µM (active), respectively. For the same compound, the Potency result in [9], in [3], in experiment [6] and in experiment [7] was “inactive” in each case.

With `CN1CCN(Cc2cc(-c3ccc4[nH]c(=O)oc4c3)co2)[C@@H](c2ccc(F)cc2)C1`, the Potency result in experiment [1], in [3], in experiment [4] and in [7] was “inactive” in each case.

For `C=C(C)C(=O)OCCCCCCCCCC`, the Potency entry in [1], in experiment [3], in [4] and in experiment [7] was “inactive” in each case.

Take `CCCCCCCCCCCCOC(=O)c1ccc(O)cc1`: the Potency entry in experiment [1], in experiment [3], in [4] and in [5] was “inactive” each time.

For the compound `CC[N+](CC)(CC)CCOC(=O)C(C1CCCC1)C1CCCC1`, the Potency entry in experiment [10], in [3], in experiment [4], in [5], in experiment [6] and in experiment [7] was “inactive” in each case. For the same compound, the PLD induction in [9] is 0.0817% [at 7.66 µM] (inactive).
